Assay results taken from PubChem BioAssay (NCATS).
“And” between values parts separate entries of the source, which are not always exact repeats. Equal entries are not always repeated. Results filed as inconclusive are left out. Where a structure was tested more than once in an assay, its records may differ in their call. The source made the active and inactive calls. Unless noted, the call rests on the fitted dose curve; in most records, active means well fitted curve in the direction sought with a large enough effect; inconclusive means small, poorly fitted or top-dose-only effect, or another doubt; inactive means no such curve, though single readings can be large; an effect the other way counts as inactive or inconclusive.

What was measured:
[1] = target: Atrial natriuretic peptide receptor 2 (Homo sapiens) (UniProt P20594); assay: Natriuretic polypeptide receptor (hNpr2) antagonism - Pilot subtype selectivity assay (AID 1347050; calls by dose curve; further: on the % scale 0 is the no-effect control and ±100 the full control effect)
Method in brief: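 Pilot selectivity screen against hNpr2: HEK293 cGMP-sensor cells are treated with LOPAC1280 compounds, then with hNppC peptide at 1 nM final. The cGMP-driven luminescence change over 20 min at room temperature is the read-out.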

[2] = NS1 protein of Zika virus - qHTS assay to identify small molecule inhibitors in human HEK 293 cells (AID 1347053); further: nearly all actives have a fitted effect of over 55% in size; further: potency means the concentration at half of the fitted maximal effect
Method in brief: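 HEK 293; 20 h pre-culture, 37 C/5% CO2; cpd 1 h pre-infection; ZIKV MR766, MOI = 0.5, 24 h, 37 C; TR-FRET NS1 readout (two anti-NS1 Abs); norm. to no-virus vs infected.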

[3] = target: T1, Tyrosine-protein phosphatase non-receptor type substrate 1 (Homo sapiens) + Leukocyte surface antigen CD47 (Homo sapiens) (UniProt P78324+Q08722); assay: CD47-SIRPalpha protein protein interaction - LANCE assay qHTS validation (AID 1347057; active means well fitted curve in the direction sought with a large enough effect in the signal ratio, with a control signal flat, not every such curve was filed as active; the % refers to the signal ratio; further: series mostly up to about 38 µM; 0% is about no effect)
Method in brief: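 First, His-tagged CD47 and Eu-labelled anti-His antibody met the compound for 30 min; next, site-specifically biotinylated SIRPalpha was added for 30 min; finally streptavidin-APC was added before reading the TR-FRET ratio.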

[4] = target: T1, Tyrosine-protein phosphatase non-receptor type substrate 1 (Homo sapiens) + Leukocyte surface antigen CD47 (Homo sapiens); assay: CD47-SIRPalpha protein protein interaction - HTRF assay qHTS validation (AID 1347058; active means well fitted curve in the direction sought with a large enough effect in the signal ratio, not every such curve was filed as active; the % refers to the signal ratio;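 further: recombinant soluble extracellular CD47 with His tag and biotinylated SIRPalpha domains; series mostly up to about 38 µM; 0% is about no effect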)
Method in brief: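 TR-FRET read (Ch1/Ch2 ratio) of soluble extracellular CD47 and Avi-biotinylated SIRPalpha domains in PBS pH 7.4 with 0.05% IGEPAL; 7-point compound titration. Sequential 30 min room-temperature steps; non-biotinylated SIRPalpha as control inhibitor.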

[5] = target: T1, Tyrosine-protein phosphatase non-receptor type substrate 1 (Homo sapiens) + Leukocyte surface antigen CD47 (Homo sapiens); assay: CD47-SIRPalpha protein protein interaction - Alpha assay qHTS validation (AID 1347059);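 further: bead proximity luminescence from CD47 binding SIRPalpha after compound preincubation with SIRPalpha; on the % scale 0 is the no-effect control and ±100 the full control effect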
Method in brief: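 Binding is measured by AlphaScreen proximity: Ni-NTA acceptor beads capture His-CD47, streptavidin donor beads capture biotin-SIRPalpha. Each of three additions (SIRPalpha with compound, CD47, beads) incubates 30 min at room temperature protected from light.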

[6] = qHTS for Inhibitors of the Functional Ribonucleoprotein Complex (vRNP) of Lassa (LASV) Arenavirus: LASV Primary Screen - GLuc reporter signal (AID 1347082; calls by dose curve; tested in HEK293 reporter line; further: nearly all actives have a fitted effect of over 60% in size; further: potency means the concentration at half of the fitted maximal effect)
[7] = qHTS for Inhibitors of the Functional Ribonucleoprotein Complex (vRNP) of Lassa (LASV) Arenavirus: Viability assay - alamar blue signal for LASV Primary Screen (AID 1347083; calls by dose curve; tested in HEK293 reporter line; further: series mostly up to about 57 µM; on the % scale 0 is the no-effect control and ±100 the full control effect; nearly all actives have a fitted effect of over 80% in size)
[8] = qHTS for Inhibitors of the Functional Ribonucleoprotein Complex (vRNP) of Lymphocytic Choriomeningitis Arenaviruses (LCMV): Viability assay - alamar blue signal for LCMV Primary Screen (AID 1347085; calls by dose curve; tested in HEK293 reporter line; further: series mostly up to about 57 µM; on the % scale 0 is the no-effect control and ±100 the full control effect; nearly all actives have a fitted effect of over 80% in size)
[9] = target: Nucleoprotein (Lymphocytic choriomeningitis virus (strain Armstrong)) (UniProt P09992); assay: qHTS for Inhibitors of the Functional Ribonucleoprotein Complex (vRNP) of Lymphocytic Choriomeningitis Arenaviruses (LCMV): LCMV Primary Screen - GLuc reporter signal (AID 1347086; calls by dose curve; further: nearly all actives have a fitted effect of over 70% in size; further: potency means the concentration at half of the fitted maximal effect)
[10] = qHTS of pediatric cancer cell lines to identify multiple opportunities for drug repurposing: Primary screen for TC32 cells (AID 1347089); further: nearly all actives have a fitted effect of over 60% in size; further: potency means the concentration at half of the fitted maximal effect; on activity change, negative = cytotoxic: on the % scale 0 is the no-effect control and ±100 the full control effect
Method in brief: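 TC32 cells, 500-1,000/well in growth medium, compound-treated 48 h at 37 °C; viability from CellTiter-Glo luminescence. Primary screen: MIPE 11-point (0.78 nM–46 µM final), NPC 8-point (0.59 nM–46 µM final); confirmatory at 11-point dilutions.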

T1 sequence (P78324 whole entry, looked up): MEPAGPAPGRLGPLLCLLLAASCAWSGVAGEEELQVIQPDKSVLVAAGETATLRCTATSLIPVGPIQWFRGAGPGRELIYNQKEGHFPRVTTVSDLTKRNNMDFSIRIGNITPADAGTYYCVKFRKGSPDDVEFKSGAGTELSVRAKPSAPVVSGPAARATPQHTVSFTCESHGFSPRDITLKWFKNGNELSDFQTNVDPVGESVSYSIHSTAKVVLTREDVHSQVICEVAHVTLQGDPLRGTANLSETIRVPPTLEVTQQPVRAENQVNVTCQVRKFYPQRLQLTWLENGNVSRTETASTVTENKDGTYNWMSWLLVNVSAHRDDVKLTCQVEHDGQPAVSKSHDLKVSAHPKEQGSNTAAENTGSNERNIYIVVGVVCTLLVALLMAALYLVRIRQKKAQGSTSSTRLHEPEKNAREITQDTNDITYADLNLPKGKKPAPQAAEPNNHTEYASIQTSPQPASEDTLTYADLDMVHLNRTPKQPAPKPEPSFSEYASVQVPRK
T1 sequence (Q08722 whole entry, looked up): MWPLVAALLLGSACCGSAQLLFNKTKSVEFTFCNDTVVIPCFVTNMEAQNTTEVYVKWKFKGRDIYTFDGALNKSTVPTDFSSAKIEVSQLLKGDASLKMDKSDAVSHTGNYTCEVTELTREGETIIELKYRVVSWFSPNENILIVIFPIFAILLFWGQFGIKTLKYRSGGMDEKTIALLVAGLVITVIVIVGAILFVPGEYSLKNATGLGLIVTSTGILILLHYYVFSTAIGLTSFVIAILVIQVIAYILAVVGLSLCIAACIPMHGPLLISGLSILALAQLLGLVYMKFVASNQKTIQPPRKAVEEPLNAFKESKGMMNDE
Chain of Nucleoprotein (Lymphocytic choriomeningitis virus (strain Armstrong)) (P09992 whole entry, looked up): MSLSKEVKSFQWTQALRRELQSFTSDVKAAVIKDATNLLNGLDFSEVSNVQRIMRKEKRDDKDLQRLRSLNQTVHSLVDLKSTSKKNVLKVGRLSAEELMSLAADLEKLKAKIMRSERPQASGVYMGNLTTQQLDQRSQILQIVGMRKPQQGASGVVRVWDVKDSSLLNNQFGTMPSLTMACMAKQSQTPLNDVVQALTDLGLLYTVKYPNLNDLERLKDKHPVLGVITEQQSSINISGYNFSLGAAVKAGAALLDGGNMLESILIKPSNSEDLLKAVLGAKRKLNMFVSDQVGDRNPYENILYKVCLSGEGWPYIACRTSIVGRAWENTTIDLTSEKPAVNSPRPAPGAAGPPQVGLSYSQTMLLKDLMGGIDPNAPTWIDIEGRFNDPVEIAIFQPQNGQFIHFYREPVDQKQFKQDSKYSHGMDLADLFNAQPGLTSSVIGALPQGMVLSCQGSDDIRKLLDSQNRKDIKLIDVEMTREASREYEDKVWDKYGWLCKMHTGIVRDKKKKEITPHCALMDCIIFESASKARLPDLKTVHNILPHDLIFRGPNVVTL
Chain of Atrial natriuretic peptide receptor 2 (Homo sapiens) (P20594 whole entry, looked up): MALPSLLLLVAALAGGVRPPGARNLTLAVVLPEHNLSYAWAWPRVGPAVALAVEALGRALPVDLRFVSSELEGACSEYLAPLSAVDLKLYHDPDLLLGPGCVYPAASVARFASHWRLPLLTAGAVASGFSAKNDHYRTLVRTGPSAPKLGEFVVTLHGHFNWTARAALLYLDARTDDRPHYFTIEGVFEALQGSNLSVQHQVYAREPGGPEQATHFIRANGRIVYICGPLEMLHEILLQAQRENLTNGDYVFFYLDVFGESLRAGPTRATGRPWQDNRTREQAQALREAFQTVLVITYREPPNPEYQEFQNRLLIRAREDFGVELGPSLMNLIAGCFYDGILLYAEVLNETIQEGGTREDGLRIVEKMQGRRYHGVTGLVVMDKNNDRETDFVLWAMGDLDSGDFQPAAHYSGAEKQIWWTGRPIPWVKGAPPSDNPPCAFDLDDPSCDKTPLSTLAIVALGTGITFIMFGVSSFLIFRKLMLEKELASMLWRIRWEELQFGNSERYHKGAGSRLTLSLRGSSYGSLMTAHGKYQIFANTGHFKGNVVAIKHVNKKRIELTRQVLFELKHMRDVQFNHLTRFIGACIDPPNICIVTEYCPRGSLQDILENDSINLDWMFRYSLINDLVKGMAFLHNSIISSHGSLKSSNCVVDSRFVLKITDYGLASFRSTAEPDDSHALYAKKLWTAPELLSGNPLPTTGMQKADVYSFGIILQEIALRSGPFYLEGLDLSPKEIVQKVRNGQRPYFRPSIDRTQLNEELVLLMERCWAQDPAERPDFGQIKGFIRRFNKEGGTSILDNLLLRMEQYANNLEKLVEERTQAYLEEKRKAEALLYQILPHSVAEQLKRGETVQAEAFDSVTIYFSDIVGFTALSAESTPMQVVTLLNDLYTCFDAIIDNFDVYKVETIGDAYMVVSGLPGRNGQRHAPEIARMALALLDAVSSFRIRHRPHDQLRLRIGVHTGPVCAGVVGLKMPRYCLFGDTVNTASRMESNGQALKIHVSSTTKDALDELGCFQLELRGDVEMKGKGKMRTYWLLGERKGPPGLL

NCC1(CC(=O)O)CCCCC1
inactive: Potency [1] | Potency [2] | outcome [3] | outcome [4] | outcome [5] | Potency [6] | Potency [7] | Potency [8] | Potency [9] | Potency [10]

CC(=O)[C@H]1CC[C@H]2[C@@H]3CC[C@H]4C[C@](C)(O)CC[C@]4(C)[C@H]3CC[C@]12C
inactive: Potency [1] | Potency [2] | outcome [3] | outcome [4] | outcome [5] | Potency [6] | Potency [7] | Potency [8] | Potency [9] | Potency [10]

CC(=O)[C@H]1CC[C@H]2[C@@H]3CC[C@H]4C[C@H](O)CC[C@]4(C)[C@H]3C(=O)C[C@]12C
inactive: Potency [1] | Potency [2] | outcome [3] | outcome [4] | outcome [5] | Potency [6] | Potency [7] | Potency [8] | Potency [9] | Potency [10]

NCC(O)c1ccc(O)cc1 (configuration not stated)
inactive: Potency [1] | Potency [2] | outcome [3] | outcome [4] | outcome [5] | Potency [6] | Potency [7] | Potency [8] | Potency [9] | Potency [10]

CC(C)=CCOc1c2occc2cc2ccc(=O)oc12
inactive: Potency [1] | Potency [2] | outcome [3] | outcome [5] | Potency [6] | Potency [7] | Potency [8] | Potency [9] | Potency [10]

CNCC(O)c1ccc(O)cc1 (configuration not stated)
inactive: Potency [1] | Potency [2] | outcome [3] | outcome [4] | outcome [5] | Potency [6] | Potency [7] | Potency [8] | Potency [9] | Potency [10]

NCC(CC(=O)O)c1ccc(Cl)cc1 (configuration not stated)
inactive: Potency [1] | Potency [2] | outcome [3] | outcome [4] | outcome [5] | Potency [6] | Potency [7] | Potency [8] | Potency [9] | activity change, negative = cytotoxic [10] 1.72% [at 0.594 µM]

c1ccc(C2CC2)c(OCC2=NCCN2)c1
inactive: Potency [1] | Potency [2] | outcome [3] | outcome [4] | outcome [5] | Potency [6] | Potency [7] | Potency [8] | Potency [9] | Potency [10]

Fc1ccc(C(OCCN2CCN(CCCc3ccccc3)CC2)c2ccc(F)cc2)cc1
active: Potency [6] 34.3 µM | Potency [9] 30.6 µM | Potency [10] 13.1 µM
inactive: Potency [1] | outcome [3] | outcome [4] | outcome [5]

CNC(=O)N1N=C(c2ccc(N)cc2)c2cc3c(cc2CC1C)OCO3 (configuration not stated)
inactive: Potency [2]

CCCN1CCC[C@@H]2Cc3nc(N)ncc3C[C@H]21
inactive: Potency [1] | Potency [2] | outcome [3] | outcome [4] | outcome [5] | Potency [6] | Potency [7] | Potency [8] | Potency [9] | Potency [10]

CC(O)(CS(=O)(=O)c1ccc(F)cc1)C(=O)Nc1ccc(C#N)c(C(F)(F)F)c1 (configuration not stated)
inactive: Potency [1] | Potency [2] | outcome [3] | outcome [4] | outcome [5] | Potency [6] | Potency [7] | Potency [8] | Potency [9]

O=c1[nH]c2ccccc2n1CCCN1CCC(n2c(=O)[nH]c3cc(Cl)ccc32)CC1
inactive: Potency [2] | outcome [3] | outcome [4] | outcome [5] | Potency [6] | Potency [7] | Potency [8] | Potency [9] | Potency [10]

Cc1ccc(S(=O)(=O)N[C@@H](CCCCN)C(=O)CCl)cc1
inactive: Potency [1] | Potency [2] | outcome [3] | outcome [4] | outcome [5] | Potency [6] | Potency [7] | Potency [8] | Potency [9] | Potency [10]

Cc1cccc(C)c1NC(=O)CN1CCCC1=O
inactive: Potency [1] | Potency [2] | outcome [3] | outcome [4] | outcome [5] | Potency [6] | Potency [7] | Potency [8] | Potency [9] | Potency [10]

Cc1cccc(C)c1NC1=NCCCS1
inactive: Potency [1] | Potency [2] | outcome [3] | outcome [4] | outcome [5] | Potency [6] | Potency [7] | Potency [8] | Potency [9] | Potency [10]

CC[C@@H](CO)NC(=O)[C@@H]1C=C2c3cccc4c3c(cn4C)C[C@H]2N(C)C1
inactive: Potency [1] | outcome [5] | Potency [6] | Potency [7] | Potency [8] | Potency [9] | Potency [10]

COc1ccccc1N1CCNCC1
inactive: Potency [1] | Potency [2] | outcome [3] | outcome [4] | outcome [5] | Potency [6] | Potency [7] | Potency [8] | Potency [9] | Potency [10]

COC[C@H]1OC(=O)c2coc3c2[C@@]1(C)C1=C(C3=O)C2CCC(=O)[C@@]2(C)C[C@H]1OC(C)=O (some centres not stated)
inactive: Potency [1] | Potency [2] | outcome [3] | outcome [4] | outcome [5] | Potency [6] | Potency [7] | Potency [9] | Potency [10]

Cn1c(CCCC(=O)O)nc2cc(N(CCCl)CCCl)ccc21
inactive and 20.9 µM (active): Potency [2]
inactive: outcome [3] | outcome [4] | outcome [5] | Potency [6] | Potency [7] | Potency [8] | Potency [9] | Potency [10]

O=C1NCN(c2ccccc2)C12CCN(CC1COc3ccccc3O1)CC2 (configuration not stated)
inactive: Potency [1] | Potency [2] | outcome [3] | outcome [4] | outcome [5] | Potency [6] | Potency [7] | Potency [8] | Potency [9] | Potency [10]

C[C@]12CCC(=O)C(O)=C1CC[C@@H]1[C@@H]2CC[C@]2(C)C(=O)CC[C@@H]12
inactive: Potency [1] | Potency [2] | Potency [6] | Potency [7] | Potency [8] | Potency [9] | Potency [10]
